The test deals with Interleukin-8 (IL8, CXCL8), C-terminal His-tagged (Homo sapiens, UniProt P10145 SEQ:1-72). Description: competition; competition TR-FRET; L1 A to U, described as complete loss. Conditions: tags: C-terminal 6xHis (Sino Biological); ssRNA; 2'-F G, 2'-OMe A/C/U, 5' C6NH2, 3' idT. As for the experimental part:
To better understand the sequence requirements and to confirm the stem structures of members of the Aptamer 3 family as determined from sequence covariation analysis from both the primary and secondary (degenerate) selections, a series of variants which included mutations and deletions to the predicted stems were synthesized and screened (Table 24). Activity of each of these variants were tested using a time resolved competition TR-FRET assay in which the labeled parent Aptamer 3 was competed with increasing concentrations of unlabeled variants for binding to IL8 (FIG. 14). Briefly, 2-fold dilutions of thermally equilibrated aptamers were made in TR-FRET Buffer (50 mM MOPS, pH 7.4, 125 mM NaCl, 5 mM KCl, 50 μM CHAPS, 0.1 mg/mL BSA, 1 mM CaCl₂, and 1 mM MgCl₂). 5 μL of aptamer or control solution was added to 5 μl mix of 10 nM C-terminal His-tagged-IL8, 60 nM ALEXA FLUOR® 647-labeled Aptamer, and 5 nM anti-His-Eu (Perkin Elmer) in a black wall low volume 384 well plate (Greiner). […] The plate was read on a Biotek CYTATION™ 5 plate reader. […]
To confirm the importance of this residue, molecules were made and tested in which either loop L1 was deleted entirely (Aptamer 40) or was mutated to 5′-U-3′(Aptamer 41). In both cases, there was a complete loss of activity (>10-fold) as determined by competition TR-FRET assay (Table 25 and FIG. 15).
GAUGUCGGUAGAUUACGGGUAGAGUGACCGCAUC returned a binding signal of more than 10 fold worse than Aptamer 3.

For the origin of these results see patent publication US20210230599, “STEM-LOOP COMPOSITIONS AND METHODS FOR INHIBITING INTERLEUKIN-8” (VITRISA THERAPEUTICS, INC., published 2021).
